Compound activity as filed in PubChem.
TDP1 inh: blocks human tyrosyl-DNA phosphodiesterase 1; recombinant TDP1, AlphaScreen DNA substrate cleavage; Potency, µM (titrated, usually from 130 µM), inactives show top-dose activity change, negative = inhibition, actives largely listed as inhibitors; hit rate 0.28% among 350,000; AID 485290; note: potency is the fitted concentration of half-maximal effect; nearly all actives have a fitted effect of over 40% in size
Target sequence (Q9NUW8 whole entry, looked up): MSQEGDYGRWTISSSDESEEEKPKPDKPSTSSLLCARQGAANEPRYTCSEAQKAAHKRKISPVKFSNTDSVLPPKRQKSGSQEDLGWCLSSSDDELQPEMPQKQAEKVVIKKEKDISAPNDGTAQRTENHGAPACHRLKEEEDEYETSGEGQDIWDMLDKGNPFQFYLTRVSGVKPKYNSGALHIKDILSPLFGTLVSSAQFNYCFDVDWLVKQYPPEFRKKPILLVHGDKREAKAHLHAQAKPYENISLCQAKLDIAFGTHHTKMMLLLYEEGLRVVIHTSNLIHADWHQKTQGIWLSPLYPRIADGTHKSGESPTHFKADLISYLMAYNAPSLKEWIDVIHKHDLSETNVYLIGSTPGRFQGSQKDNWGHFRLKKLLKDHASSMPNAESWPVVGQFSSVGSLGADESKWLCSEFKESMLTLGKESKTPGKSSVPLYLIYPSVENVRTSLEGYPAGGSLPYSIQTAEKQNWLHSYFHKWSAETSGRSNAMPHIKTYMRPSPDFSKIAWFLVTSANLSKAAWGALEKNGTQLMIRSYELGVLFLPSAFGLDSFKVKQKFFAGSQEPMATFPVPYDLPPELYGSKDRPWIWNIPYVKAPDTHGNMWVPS
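Steps: enzyme plus compound, 15 min RT; add biotin/phosphotyrosine-FITC oligonucleotide (15 nM final), react 5 min; add donor/acceptor beads (10 ug/ml final), 10 min; read AlphaScreen. Tdp1 at 1 nM final.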
Giardia kill: kills Giardia lamblia; Giardia lamblia trophozoite viability; activity change, % at 7.66 µM, hits read low; hit rate 0.15% among 340,000; AID 540267; in the data active = activity change below about -80%; inconclusive = between about -30% and that limit;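 note: parasites exposed to compound for two days anaerobically before the ATP read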
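Giardia trophozoites, 100 cells per well, were exposed to compounds for 48 hrs at 37 deg C under anaerobic conditions; viability was then read as ATP content by bioluminescence after 15-30 min at room temperature.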
IL1B secr inh: inflammasome signaling inhibition, IL-1 beta readout | THP-1 LPS/ATP IL-1B secretion, AlphaLISA, 16 h; stronger effect = lower value | activity change, % at 57.5 µM | hit rate 4.7% among 360,000 | AID 743279; in the data active = activity change below about -50%; inconclusive = mostly about -30% to -49%
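THP-1 cells pretreated 1 hr with compounds (up to 57.5 uM final), then stimulated with LPS (250 ng/mL final) plus ATP (1.25 mM final); secreted IL-1B measured by AlphaLISA after 16 hr, decreased signal indicating inhibition.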
ELG1 repair inh: inhibitors of ELG1-dependent DNA repair in HEK293T cells | HEK293T ELG1-luciferase reporter, luminescence, 16 h; DNA damage induced by 5-fluorouridine | hit rate 2.3% among 330,000 | AID 504467 | Potency, µM (top dose mostly 46.1 µM), without a hit: at the top dose activity change, negative = inhibition, usual class: inhibitors; note: potency is the fitted concentration of half-maximal effect; nearly all actives have a fitted effect of over 55% in size
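HEK293T cells expressing luciferase-tagged ELG1 (2,000/well) received 5-Fluorouridine plus compound or DMSO for 16 hr at 37 °C. Luciferase was read by ONE-Glo luminescence after 30 min at room temperature.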
DT40 TDP1 no CPT: qHTS for Inhibitors of human tyrosyl-DNA phosphodiesterase 1 (TDP1): qHTS in cells in absence of CPT. DT40 Tdp1-/- hTDP1 cells, no CPT, ATP luminescence, 48 h. Potency, µM (series often up to 46.2 µM), for the others: at the top dose activity change, negative = growth inhibition, hits mostly inhibitors. hit rate 15% among 420,000. AID 686978, 2013; note: potency is the fitted concentration of half-maximal effect; nearly all actives have a fitted effect of over 55% in size
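No-CPT arm: Tdp1-/-;hTDP1 DT40 cells (400/well) plus compounds, incubated ≥48 hr at 37 °C. Readout CellTiter-Glo luminescence.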
TDP1 cell CPT: DT40-hTDP1 cell growth loss with CPT. chicken DT40 Tdp1-/-;hTDP1 cells + 20 nM CPT, ATP luminescence, 48 h. Potency, µM (doses to about 46.2 µM), without a hit: at the top dose activity change, negative = growth inhibition, hits mostly inhibitors. hit rate 12% among 420,000. AID 686979; note: potency is the fitted concentration of half-maximal effect; nearly all actives have a fitted effect of over 55% in size
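Chicken DT40 Tdp1-/- cells complemented with human TDP1, 400 cells/well, exposed to compounds plus 20 nM camptothecin for at least 48 h at 37 C; viability read as ATP content by CellTiter-Glo luminescence.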
Numbers without * were called inactive; ? = inconclusive; . = not tested or not shown. Shown are actives, neighbours in structure and some others; about 19% of the full set was active somewhere. Unless noted, calls come from the whole dose curve; as a rule, active = well fitted curve in the direction sought with a large enough effect; inconclusive = small, poorly fitted or top-dose-only effect, or another doubt; inactive = no such curve, though single readings can be large; an effect the other way counts as inactive or inconclusive. % is set by controls: 0 for no effect and ±100 for the full control effect.

SMILES	TDP1 inh	Giardia kill	IL1B secr inh	ELG1 repair inh	DT40 TDP1 no CPT	TDP1 cell CPT
CN(C)S(=O)(=O)c1cccc(C(=O)NCC(=O)NC2CCN(Cc3ccccc3)CC2)c1	-3%	18	19	5%	?	-17%
CC1(C(=O)NCc2ccc3c(c2)OCO3)CCN1C(=O)Cc1ccc(Cl)cc1Cl (centres undefined)	.	.	-20	.	?	-27%
COc1ccccc1-c1nnc(C2CCN(S(=O)(=O)c3ccc(F)c(C)c3)CC2)o1	4%	.	.	.	?	15µM*
Cc1ccc(-n2ncc3c(NCCCn4ccnc4)ncnc32)cc1	13%	.	.	.	-23%	-3%
CCOc1ccc(Br)cc1S(=O)(=O)NC(=O)c1ccccc1	2%	-17	12	9%	4%	-9%
COc1c(C)cc(C(=O)C2CCCN(Cc3ccc(Oc4ncccn4)cc3)C2)cc1C (centres undefined)	-5%	32	-11	18µM*	15µM*	?
O=C(O)c1cc(N2CCCC2)ccn1	.	9	0	.	2%	-16%
Cc1ccc(C)c2nc3sc(C(=O)N4CCOCC4)c(N)c3cc12	3%	3	53	?	?	?
CN(C)CCCN(C(=O)c1ccc(S(=O)(=O)N2CCCCC2)cc1)c1nc2cc3c(cc2s1)OCO3	6%	-3	-63*	?	?	23µM*
CC(C)c1ccc(/C=N/NC(=O)c2ccc(-n3cnnn3)cc2)cc1	-11%	-11	-19	?	12µM*	?
CCC(=O)N1c2ccc(S(=O)(=O)CCC(=O)NC3CCCC3)cc2CC1C (centres undefined)	0%	-4	19	-4%	-3%	-27%
Cc1c(CC(=O)N2CCCCC2)c(=O)oc2cc(O)ccc12	7%	.	.	.	4%	-4%
CCOc1ccccc1OCCCOc1ccc([N+](=O)[O-])cc1Cl	12%	-5	-23	?	23µM*	-74%
Cc1ccc(C)c(Nc2nnc(-c3ccc(C)c(S(=O)(=O)NCC4CCCO4)c3)c3ccccc23)c1 (centres undefined)	.	.	.	.	5.2µM*	18µM*
CCOCc1cc(CN2CCN(c3cccc(Cl)c3)CC2)c(O)c2ncccc12	13%	.	.	.	7.3µM*	8.2µM*
NCC(=O)Nc1ccc(Cl)cc1C(=O)c1ccc[nH]1	12%	3	5	?	0.12µM*	0.16µM*
Cc1cccc2[nH]c(CN(C)C(=O)CC3C(=O)NCCN3CC(C)(C)C)nc12 (centres undefined)	-3%	6	-2	5%	-24%	4%
CCOc1ccc(/C=C/c2ccc3ccccc3[n+]2C)cc1OCC	.	.	.	.	2µM*	4µM*
Cc1ccc(OCC(=O)N2c3ccccc3CC2C)c([N+](=O)[O-])n1 (centres undefined)	5%	-10	-7	0%	-87%	16µM*
CCCOc1ccc(F)cc1-c1cc(C(=O)NCc2cccc(C(F)(F)F)c2)[nH]n1	.	.	-25	.	18µM*	21µM*
